The record followed here is PubChem BioAssay (NCATS).

The structures appear in SMILES notation. Results filed as inconclusive are left out. Entries that show only a call come without a potency. A number with no mark means an inactive call. Active and inactive are the calls of the source. Calls follow the shape of the dose curve; as a rule, active = well fitted curve in the direction sought with a large enough effect; inconclusive = small, poorly fitted or top-dose-only effect, or another doubt; inactive = no such curve, though single readings can be large; an effect the other way counts as inactive or inconclusive.

The test system of test [1] is Zika virus NS2B-NS3 protease. Kind of test: Primary screen GU AMC qHTS for Zika virus inhibitors (AID 1347154). Also: nearly all actives have a fitted effect of over 70% in size. In a few lines:
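Unlinked Zika NS2B hydrophilic domain/NS3 protease domain noncovalent complex (25 nM final) in 10 mM Tris-HCl pH 8.0, 0.01% Tween 20, with AMC peptide substrate. Fluorescence (ex 340, em 450 nm) change over 15 min, room temperature; percent inhibition fitted to 4-parameter Hill equation.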
(In general: Quantitative high-throughput screening tests each substance at several concentrations.)

In test [2] the test system is Zika virus NS2B-NS3 protease (unlinked complex). Nature of the test: Primary screen GU Rhodamine qHTS for Zika virus inhibitors: Unlinked NS2B-NS3 protease assay (AID 1347159). Also: nearly all actives have a fitted effect of over 60% in size. In a few lines:
(§1)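 Enzyme 25 nM in Tris-HCl pH 8.0 + 0.01% Tween 20; compounds up to 114 microM, 15 min RT dark; + Rhod110 substrate 1.5 microM; read t0 and 15 min; delta fluorescence → % inhibition → 4-parameter Hill fit.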

Test [3] in a line: Confirmatory screen GU Rhodamine qHTS for Zika virus inhibitors qHTS (AID 1347157). Also: nearly all actives have a fitted effect of over 70% in size. In a few lines:
as §1
Potency is read from the fitted curve at half-maximal effect.

In the case of `CC1CCN(c2cc(N3CCN(C)CC3)ccc2NC(=O)c2cc(C#N)c[nH]2)CC1`, the Potency entry in test [1] and in test [2] was “inactive” in each case. As to `C[C@@H](N)c1ccc(C(=O)Nc2ccnc3[nH]ccc23)cc1`, the Potency result in test [1] and in test [2] was “inactive” each time. As for `CN1CC(=O)NC1=NC(=O)Nc1cccc(Cl)c1`, the Potency entry in test [1] was “inactive”. Take `CNC1CCC(N(Cc2cccc(-c3ccncc3)c2)C(=O)c2sc3ccccc3c2Cl)CC1` (stereo unspecified): the Potency entry in test [1] and in test [2] was “inactive” each time. `O=C(Nc1cccc(C(F)(F)F)c1)Nc1cc(S(=O)(=O)NC2CC2)ccc1-c1ccsc1`: the Potency entry in test [1] is “inactive”. In addition, the Potency in test [2] was 22.4 µM (active). As for `CNC(=O)c1c(-c2ccc(F)cc2)oc2cc(N(CCO)S(C)(=O)=O)c(C3CC3)cc12`, in test [1], the Potency is 27.1 µM (active). The Potency entry in test [2] is “inactive”. On the same counts, the results for `Cc1cc(C(C)Nc2ccccc2)c2nc(N3CCOCC3)cc(=O)n2c1` (stereo unspecified) are “inactive” and “inactive”. Regarding `CC(C)N(CCCNC(=O)Nc1ccc(C(C)(C)C)cc1)C[C@H]1O[C@@H](n2cc(Br)c3c(N)ncnc32)[C@H](O)[C@H]1O`, in test [1], the Potency entry was “inactive”. In the case of `C[C@@H](NC(=O)c1ncnc(N)c1Cl)c1ncc(C(=O)Nc2cc(C(F)(F)F)c(Cl)cn2)s1`, the Potency result in test [1] and in test [2] was “inactive” in each case.

Turning to `Cc1ccc2c(c1)c1c(n2CCc2ccc(C)nc2)CCN(C)C1`, the Potency result in test [1] and in test [2] was “inactive” in each case.

In the case of `CCN1CCN(c2ccc(Nc3cc(N(C)C(=O)Nc4c(Cl)c(OC)cc(OC)c4Cl)ncn3)cc2)CC1`, the Potency entry in test [1] and in test [2] was “inactive” throughout. For `NC(=O)c1ncn([C@@H]2O[C@H](CO)[C@@H](O)[C@@H]2O)n1`, the Potency result in test [1] is “inactive”. In the case of `Cc1ccccc1C(C(=O)NC1CCCCC1)N(C(=O)CNc1ccc(C#N)cc1)c1cccc(F)c1` (stereo unspecified), the Potency entry in test [1] and in test [2] was “inactive” throughout. Consider `Clc1ccc(C2(c3ccc(-c4cn[nH]c4)cc3)CCNCC2)cc1`, for which the Potency result in test [1] and in test [2] was “inactive” throughout. On to `CC(C)(O)CC(=O)NCCn1ccc2ncnc(Nc3ccc(Oc4cccc(C(F)(F)F)c4)c(Cl)c3)c21`, for which the Potency result in test [1] and in test [2] was “inactive” throughout. Turning to `O=C(CO)N1CCC(c2[nH]nc(-c3ccc(Cl)cc3)c2-c2ccncn2)CC1`, the Potency entry in test [1] and in test [2] was “inactive” in each case.

On to `COc1cc2c(cc1OC)CC(=O)N(CCCN(C)C[C@H]1Cc3cc(OC)c(OC)cc31)CC2`, for which the Potency result in test [1] is “inactive”.

As for `NS(=O)(=O)c1cc(Cl)c(Cl)c(S(N)(=O)=O)c1`, the Potency result in test [1] and in test [2] was “inactive” in each case. For `COc1ccc(CCC(=O)Nc2nc3ccc(Cl)cc3s2)cc1OC`, the Potency entry in test [1] and in test [2] was “inactive” throughout.

For `CC(=O)Nc1cccc(-n2c(=O)n(C3CC3)c(=O)c3c(Nc4ccc(I)cc4F)n(C)c(=O)c(C)c32)c1`, the Potency result in test [1] and in test [2] was “inactive” each time. For `C[C@@]1(c2cc(-c3cncnc3)c(F)cc2F)CCSC(N)=N1`, the Potency entry in test [1] and in test [2] was “inactive” throughout. For `CCN(CCO)CCCOc1ccc2c(Nc3cc(CC(=O)Nc4cccc(F)c4)[nH]n3)ncnc2c1`, the Potency entry in test [1] and in test [2] was “inactive” each time.

Consider `Cn1c(=O)c(-c2c(Cl)cccc2Cl)cc2cnc(Nc3cccc(C(=O)O)c3)nc21`, for which, in test [1], the Potency result is “inactive”. Further, the Potency in test [3] is 11.1 µM (active); in test [2], 7.94 µM (active). Consider `O=C(O)c1nc(=O)[nH]c(=O)[nH]1`, for which the Potency result in test [1] is “inactive”. On to `COc1nccc(-c2c(-c3ccc(F)cc3)ncn2C2CCNCC2)n1`, for which the Potency entry in test [1] and in test [2] was “inactive” in each case.

As to `COc1ccc(-c2nc3ccc(C4=NNC(=O)CC4C)cc3[nH]2)cc1` (stereo unspecified), the Potency entry in test [2] was “inactive”.

With `c1ccc(CNc2nc(N3CCOc4ccccc43)nc3c2CCCC3)cc1`, in test [2], the Potency result is “inactive”. Regarding `CN[C@@H](C)[C@H]1[C@H](O)C[C@@]2(C)[C@@H]3CC[C@H]4C(C)(C)[C@@H](NC)CC[C@@]45C[C@@]35CC[C@]12C`, the Potency result in test [1] was “inactive”. For the same compound, the activity change, negative = inhibition in test [2] is 119% [at 19.1 µM]. As for `NC(=O)c1ccc(N(C(N)=O)c2c(F)cccc2F)nc1-c1ccc(F)cc1F`, the Potency result in test [1] and in test [2] was “inactive” in each case. As to `CN(C)c1ccc(-c2nc3ncc(Cl)c(N4CCN(CC(=O)Nc5nccs5)CC4)c3[nH]2)cc1`, the Potency in test [2] is 17.8 µM (active).

Regarding `CC(C)(C)c1nc(-c2cccc(NS(=O)(=O)c3c(F)cccc3F)c2F)c(-c2ccnc(N)n2)s1`, in test [2], the Potency was 14.1 µM (active). In the case of `O[C@@H](COc1cccc2ncccc12)CN1CCN(C2c3ccccc3[C@@H]3[C@H](c4ccccc42)C3(F)F)CC1` (stereo partly specified), the Potency entry in test [2] was “inactive”.

For the compound `c1ccc(-c2oc3ncnc(NC[C@@H]4CCCO4)c3c2-c2ccccc2)cc1`, in test [1], the Potency is 30.4 µM (active). Besides, the Potency entry in test [2] was “inactive”. For the compound `COc1ccc(-c2cc3nccn3c(Nc3ncccc3C(N)=O)n2)cc1OC`, the Potency result in test [2] is “inactive”. `CN1C(=O)C(Cc2c[nH]c3ccccc23)NC1=S` (stereo unspecified): the Potency entry in test [1] and in test [2] was “inactive” in each case. Consider `Cn1cnc(-c2cc3nccc(Oc4ccc(NC(=S)NC(=O)Cc5ccccc5)cc4F)c3s2)c1`, for which the Potency result in test [1] and in test [2] was “inactive” throughout.

In the case of `NC1(C(=O)N[C@@H](CCO)c2ccc(Cl)cc2)CCN(c2ncnc3[nH]ccc23)CC1`, the Potency entry in test [1] and in test [2] was “inactive” each time. For the compound `CN(C)CCOc1cc(-c2cn[nH]c2)ccc1NC(=O)C1COc2ccccc2O1` (stereo unspecified), the Potency entry in test [1] and in test [2] was “inactive” throughout. For `COC(=O)N1CCN(Cc2cccc(NC(=O)Nc3ccc(C)nc3)c2F)CC1`, the Potency entry in test [1] and in test [2] was “inactive” each time.

Regarding `CNC(=O)c1ccc2c(C(=Nc3cccc(CN(C)C)c3)c3ccccc3)c(O)[nH]c2c1`, the Potency entry in test [2] is “inactive”. Take `CS(=O)(=O)c1ccc(C2=C(c3ccccc3)C(=O)OC2)cc1`: the Potency entry in test [1] and in test [2] was “inactive” each time.

Turning to `COc1nc(C)cnc1NS(=O)(=O)c1cccnc1-c1ccc(-c2nnco2)cc1`, the Potency result in test [1] and in test [2] was “inactive” in each case. Regarding `Cc1cccc2c1CC[C@H](CN1CCC(c3c(Cl)cccc3Cl)CC1)C[C@@H]2O`, the Potency result in test [1] and in test [2] was “inactive” in each case. Turning to `Cc1cc(-c2ncc(CC(=O)Nc3ccc(-c4cnccn4)cn3)cc2C)ccn1`, the Potency entry in test [2] was “inactive”. For the compound `CC(C)CNc1ccnc(NCc2csc(-c3ccccc3)n2)n1`, the Potency result in test [1] and in test [2] was “inactive” in each case. For `O=C(Nc1ccc(OC(F)(F)F)cc1)c1sccc1NCc1ccnc2ccccc12`, the Potency result in test [1] and in test [2] was “inactive” in each case. Regarding `O=C(O)CCNc1cc(N2CCc3ccccc3CC2)nc(-c2ccccn2)n1`, the Potency result in test [1] and in test [2] was “inactive” each time.

Consider `Cc1cnc(Nc2cccc(CN3CCOCC3)c2)nc1Nc1cccc(S(=O)(=O)NC(C)(C)C)c1`, for which the Potency result in test [1] and in test [2] was “inactive” in each case. As to `Fc1ccc(CNc2ncnc3ccc(F)cc23)cc1`, the Potency entry in test [1] and in test [2] was “inactive” each time. On to `CCCCC(F)(F)[C@@]1(O)CC[C@H]2[C@H](CC(=O)[C@@H]2CCCCCCC(=O)O)O1`, for which the Potency result in test [1] and in test [2] was “inactive” in each case. Consider `NC(=O)c1noc([C@H](CCCC2CCCCC2)CC(=O)NO)n1`, for which, in test [2], the Potency result was “inactive”. For the compound `CC(C)(OCc1nn(Cc2ccccc2)c2ccccc12)C(=O)O`, the Potency entry in test [1] and in test [2] was “inactive” in each case. For the compound `C[C@@H]1CCO[C@H]2Cn3cc(C(=O)NCc4ccc(F)cc4F)c(=O)c(O)c3C(=O)N12`, the Potency entry in test [2] was “inactive”.

As to `CN1CCN(c2cccc(Nc3nc4c(-c5ccc(S(C)(=O)=O)cc5)cccn4n3)c2)CC1`, the Potency entry in test [2] was “inactive”. In the case of `Cc1cnc(CNC(=O)c2c(=O)c3ccc(N4CCCN(C)CC4)nc3n3c2sc2ccccc23)cn1`, the Potency entry in test [1] was “inactive”. In addition, in test [2], the activity change, negative = inhibition was 5.25% [at 19.1 µM]. Regarding `CN1CCC(COc2cnc(-c3cccc(Cn4nc(-c5cccc(C#N)c5)ccc4=O)c3)nc2)CC1`, the Potency entry in test [1] and in test [2] was “inactive” each time. `COc1ccc(Cn2ccc3ccc(C(=O)NO)cc32)cc1`: the Potency entry in test [2] is “inactive”. Regarding `CCn1c(-c2nonc2N)nc2cncc(CNC3CCNCC3)c21`, the Potency result in test [1] and in test [2] was “inactive” each time. In the case of `CCc1cccc(CC)c1NC(=O)N1Cc2[nH]nc(NC(=O)c3ccc(N4CCN(C)CC4)cc3)c2C1`, the Potency result in test [1] and in test [2] was “inactive” each time. `CNc1nc(Nc2ccc(C(=O)N3CCOCC3)cc2OC)ncc1Cl`: the Potency result in test [1] and in test [2] was “inactive” each time. For `COc1nccc(-c2c(-c3ccc(F)cc3)ncn2C2CCC(O)CC2)n1` (stereo unspecified), the Potency result in test [1] and in test [2] was “inactive” throughout.
